Laboratory results reported in the supplement of paper PMC11732987, “Enantioselective OTUD7B fragment discovery through chemoproteomics screening and high-throughput optimisation” (Communications Chemistry, 2025).
Unmarked numbers belong to inactive results.

What was measured:
Assay in all cases: log2 ratio of Biotin-Ahx-Ub-VS probe labelling (fragment/DMSO); higher = less target engagement (more negative = stronger competition), active = hit call of the paper (q ≤ 0.05, log2 ratio ≤ -1)
Conditions in all cases: compound concentration: 200 uM; treatment time: 3 h
ALG13 = target: T1, ALG13 (UniProt Q9NP73)
T1 sequence (whole entry): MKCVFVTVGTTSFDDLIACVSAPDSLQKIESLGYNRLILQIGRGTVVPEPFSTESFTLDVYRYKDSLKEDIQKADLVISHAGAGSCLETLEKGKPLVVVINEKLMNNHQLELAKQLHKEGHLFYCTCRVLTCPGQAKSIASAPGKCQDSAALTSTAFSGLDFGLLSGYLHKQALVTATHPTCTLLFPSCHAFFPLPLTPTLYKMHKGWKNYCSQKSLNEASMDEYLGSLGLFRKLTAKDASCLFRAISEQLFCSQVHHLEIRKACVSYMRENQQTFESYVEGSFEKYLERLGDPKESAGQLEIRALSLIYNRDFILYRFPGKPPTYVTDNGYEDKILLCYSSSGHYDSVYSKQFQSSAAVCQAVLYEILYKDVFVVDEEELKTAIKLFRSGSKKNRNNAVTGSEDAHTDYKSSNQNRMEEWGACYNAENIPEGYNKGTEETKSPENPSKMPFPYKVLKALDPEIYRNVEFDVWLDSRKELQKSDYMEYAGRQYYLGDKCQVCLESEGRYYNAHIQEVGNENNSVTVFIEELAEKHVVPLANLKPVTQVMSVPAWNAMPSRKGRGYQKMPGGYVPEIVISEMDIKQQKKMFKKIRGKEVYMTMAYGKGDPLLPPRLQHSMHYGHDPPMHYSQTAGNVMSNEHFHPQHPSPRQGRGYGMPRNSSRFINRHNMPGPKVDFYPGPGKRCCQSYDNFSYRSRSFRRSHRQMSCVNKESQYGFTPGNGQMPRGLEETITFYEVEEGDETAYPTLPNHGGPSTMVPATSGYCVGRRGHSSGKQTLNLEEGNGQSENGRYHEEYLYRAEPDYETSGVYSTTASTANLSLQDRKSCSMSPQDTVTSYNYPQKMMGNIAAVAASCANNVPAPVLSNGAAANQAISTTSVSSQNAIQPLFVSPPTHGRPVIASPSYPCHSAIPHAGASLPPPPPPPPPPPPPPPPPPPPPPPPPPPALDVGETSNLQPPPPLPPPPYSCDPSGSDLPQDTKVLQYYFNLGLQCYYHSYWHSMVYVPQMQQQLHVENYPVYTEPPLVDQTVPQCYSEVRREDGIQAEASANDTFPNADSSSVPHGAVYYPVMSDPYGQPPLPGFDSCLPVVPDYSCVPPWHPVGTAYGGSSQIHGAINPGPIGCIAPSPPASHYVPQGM
How it was run: (§1)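 Global-median-normalised Spectronaut label-free quantities were compared by unpaired t-test, and values are average log2 ratios of fragment over vehicle. Only proteins with ≥2 unique peptides were used. HEK293T lysate (495 µg per sample) was treated in triplicate with fragment at 200 µM or vehicle for 3 h and then with Biotin-Ahx-Ub-VS at 0.5 µM final for 1 h. Labelled DUBs were then NeutrAvidin-enriched, digested with LysC and trypsin, and run by diaPASEF LC-MS/MS.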

ATXN3 = ATXN3 (UniProt P54252)
Sequence of ATXN3 (P54252 whole entry): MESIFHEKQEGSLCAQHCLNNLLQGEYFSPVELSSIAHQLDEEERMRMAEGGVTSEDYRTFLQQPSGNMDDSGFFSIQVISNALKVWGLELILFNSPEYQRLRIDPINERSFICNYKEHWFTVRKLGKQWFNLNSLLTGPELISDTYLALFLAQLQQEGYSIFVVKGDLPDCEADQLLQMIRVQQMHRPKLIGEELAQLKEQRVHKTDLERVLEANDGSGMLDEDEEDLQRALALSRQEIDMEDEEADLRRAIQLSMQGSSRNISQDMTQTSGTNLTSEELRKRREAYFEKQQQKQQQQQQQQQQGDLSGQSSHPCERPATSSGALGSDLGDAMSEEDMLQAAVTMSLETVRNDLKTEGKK
How it was run: as §1

BAP1 = target: T2, BAP1 (UniProt Q92560)
T2 sequence (whole entry): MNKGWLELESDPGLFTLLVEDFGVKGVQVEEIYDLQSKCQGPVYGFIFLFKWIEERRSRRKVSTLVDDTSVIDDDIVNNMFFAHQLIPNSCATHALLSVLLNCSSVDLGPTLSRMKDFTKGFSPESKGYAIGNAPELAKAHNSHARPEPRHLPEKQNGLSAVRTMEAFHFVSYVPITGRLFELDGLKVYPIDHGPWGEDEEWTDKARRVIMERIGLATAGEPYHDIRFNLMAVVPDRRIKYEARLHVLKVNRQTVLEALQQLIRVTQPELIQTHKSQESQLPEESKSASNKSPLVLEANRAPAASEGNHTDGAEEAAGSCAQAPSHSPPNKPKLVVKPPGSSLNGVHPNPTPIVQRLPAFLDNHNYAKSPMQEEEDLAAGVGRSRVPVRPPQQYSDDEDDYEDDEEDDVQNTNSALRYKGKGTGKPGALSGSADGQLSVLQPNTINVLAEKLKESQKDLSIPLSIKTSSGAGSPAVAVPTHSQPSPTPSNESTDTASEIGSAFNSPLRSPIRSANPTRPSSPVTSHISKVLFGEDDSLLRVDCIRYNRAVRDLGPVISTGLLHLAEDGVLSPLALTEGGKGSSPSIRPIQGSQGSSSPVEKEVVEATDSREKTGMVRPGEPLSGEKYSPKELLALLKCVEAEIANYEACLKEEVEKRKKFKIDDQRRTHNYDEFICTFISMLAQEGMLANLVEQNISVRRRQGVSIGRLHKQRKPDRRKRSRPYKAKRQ
How it was run: as §1

EIF3F = EIF3F (UniProt O00303)
Sequence of EIF3F (O00303 whole entry): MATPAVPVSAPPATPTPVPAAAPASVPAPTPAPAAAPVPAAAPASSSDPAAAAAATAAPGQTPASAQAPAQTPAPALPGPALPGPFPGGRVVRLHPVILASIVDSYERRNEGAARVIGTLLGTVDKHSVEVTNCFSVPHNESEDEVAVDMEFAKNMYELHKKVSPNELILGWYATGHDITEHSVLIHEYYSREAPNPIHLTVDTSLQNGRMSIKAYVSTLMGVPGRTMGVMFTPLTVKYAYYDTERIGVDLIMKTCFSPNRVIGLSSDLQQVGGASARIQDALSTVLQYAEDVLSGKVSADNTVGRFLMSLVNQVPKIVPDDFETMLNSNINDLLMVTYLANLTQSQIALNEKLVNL
How it was run: as §1

EIF3H = EIF3H (UniProt O15372)
Sequence of EIF3H (O15372 whole entry): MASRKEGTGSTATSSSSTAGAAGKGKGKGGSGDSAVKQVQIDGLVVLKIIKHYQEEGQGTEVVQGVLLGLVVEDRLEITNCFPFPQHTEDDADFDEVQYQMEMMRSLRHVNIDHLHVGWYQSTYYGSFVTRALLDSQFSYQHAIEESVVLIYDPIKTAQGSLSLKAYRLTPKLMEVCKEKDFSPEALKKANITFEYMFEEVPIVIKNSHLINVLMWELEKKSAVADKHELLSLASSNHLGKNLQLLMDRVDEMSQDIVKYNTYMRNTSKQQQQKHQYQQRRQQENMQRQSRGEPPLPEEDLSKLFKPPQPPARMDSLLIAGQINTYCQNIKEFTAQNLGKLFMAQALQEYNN
How it was run: as §1

FAM105A = target: T3, FAM105A (UniProt Q9NUU6)
T3 sequence (whole entry): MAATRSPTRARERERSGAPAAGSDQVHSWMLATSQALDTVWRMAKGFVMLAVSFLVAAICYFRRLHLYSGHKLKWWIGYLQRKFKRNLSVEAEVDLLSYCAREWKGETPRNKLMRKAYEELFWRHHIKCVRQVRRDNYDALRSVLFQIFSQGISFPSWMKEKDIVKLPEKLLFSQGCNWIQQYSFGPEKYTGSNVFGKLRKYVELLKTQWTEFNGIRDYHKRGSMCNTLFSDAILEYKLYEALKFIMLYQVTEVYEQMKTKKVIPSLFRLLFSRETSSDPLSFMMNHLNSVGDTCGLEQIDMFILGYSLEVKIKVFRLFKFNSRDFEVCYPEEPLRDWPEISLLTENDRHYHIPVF
How it was run: as §1

OTUB1 = OTUB1 (UniProt Q96FW1)
Sequence of OTUB1 (Q96FW1 whole entry): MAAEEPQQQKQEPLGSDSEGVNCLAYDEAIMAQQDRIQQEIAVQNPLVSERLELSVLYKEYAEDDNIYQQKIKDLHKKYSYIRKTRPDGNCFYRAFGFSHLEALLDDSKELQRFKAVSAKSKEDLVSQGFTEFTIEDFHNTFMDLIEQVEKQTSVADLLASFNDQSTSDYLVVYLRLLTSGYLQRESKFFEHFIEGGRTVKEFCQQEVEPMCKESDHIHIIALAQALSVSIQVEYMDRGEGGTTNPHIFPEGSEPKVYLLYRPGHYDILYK
How it was run: as §1

OTUD4 = target: T4, OTUD4 (UniProt Q01804)
T4 sequence (whole entry): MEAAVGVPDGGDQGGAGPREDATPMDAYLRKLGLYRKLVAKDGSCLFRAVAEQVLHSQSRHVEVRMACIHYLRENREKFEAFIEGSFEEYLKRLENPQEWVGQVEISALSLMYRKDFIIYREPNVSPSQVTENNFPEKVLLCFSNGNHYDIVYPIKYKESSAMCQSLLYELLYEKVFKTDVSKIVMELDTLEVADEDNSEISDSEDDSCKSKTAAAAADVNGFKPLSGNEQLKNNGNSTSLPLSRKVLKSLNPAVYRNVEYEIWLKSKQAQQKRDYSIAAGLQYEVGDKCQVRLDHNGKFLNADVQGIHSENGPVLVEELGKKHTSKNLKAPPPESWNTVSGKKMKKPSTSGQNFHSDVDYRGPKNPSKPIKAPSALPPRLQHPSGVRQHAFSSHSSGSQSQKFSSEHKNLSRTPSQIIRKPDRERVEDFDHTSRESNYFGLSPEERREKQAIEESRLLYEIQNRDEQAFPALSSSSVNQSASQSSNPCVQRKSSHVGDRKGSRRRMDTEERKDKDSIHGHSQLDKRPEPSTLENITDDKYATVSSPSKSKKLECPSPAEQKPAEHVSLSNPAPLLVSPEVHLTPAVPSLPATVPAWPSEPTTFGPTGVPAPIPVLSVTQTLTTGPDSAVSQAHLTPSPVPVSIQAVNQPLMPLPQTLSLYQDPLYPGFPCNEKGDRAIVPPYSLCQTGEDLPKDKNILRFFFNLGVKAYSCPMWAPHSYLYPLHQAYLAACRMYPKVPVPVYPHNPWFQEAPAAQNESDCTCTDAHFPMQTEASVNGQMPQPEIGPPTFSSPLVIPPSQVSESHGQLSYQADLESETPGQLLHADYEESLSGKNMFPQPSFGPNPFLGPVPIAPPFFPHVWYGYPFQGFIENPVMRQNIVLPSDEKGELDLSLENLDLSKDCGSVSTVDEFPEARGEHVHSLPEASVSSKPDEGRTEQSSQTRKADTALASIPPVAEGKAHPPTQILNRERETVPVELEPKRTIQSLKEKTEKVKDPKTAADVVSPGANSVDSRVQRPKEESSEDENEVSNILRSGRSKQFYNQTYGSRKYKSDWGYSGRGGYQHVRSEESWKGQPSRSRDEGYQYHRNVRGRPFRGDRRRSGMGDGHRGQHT
How it was run: as §1

OTUD5 = target: T5, OTUD5 (UniProt Q96G74)
T5 sequence (whole entry): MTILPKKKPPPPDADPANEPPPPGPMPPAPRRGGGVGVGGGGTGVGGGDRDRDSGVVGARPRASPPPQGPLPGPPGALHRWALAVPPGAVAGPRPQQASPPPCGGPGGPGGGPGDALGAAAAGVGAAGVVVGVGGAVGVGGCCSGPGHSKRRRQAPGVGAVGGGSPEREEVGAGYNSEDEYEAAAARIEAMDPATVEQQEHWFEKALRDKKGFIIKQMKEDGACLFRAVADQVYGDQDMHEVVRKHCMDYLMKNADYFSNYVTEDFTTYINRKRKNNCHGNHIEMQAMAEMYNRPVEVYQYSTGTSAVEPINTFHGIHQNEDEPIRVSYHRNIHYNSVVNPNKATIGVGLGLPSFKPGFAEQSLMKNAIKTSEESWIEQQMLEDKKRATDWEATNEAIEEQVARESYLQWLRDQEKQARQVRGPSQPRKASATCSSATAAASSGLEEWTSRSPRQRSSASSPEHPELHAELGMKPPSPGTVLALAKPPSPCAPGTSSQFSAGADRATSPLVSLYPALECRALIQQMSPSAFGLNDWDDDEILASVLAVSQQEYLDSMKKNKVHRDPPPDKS
How it was run: as §1

Q: `O=C(CCl)Nc1cc2c(cc1Cl)OCCCO2` was tested. Which “log2 ratio of Biotin-Ahx-Ub-VS probe labelling” value (shortened to “log2 ratio”) (ALG13) did it give?
A: 0.0687

Q: What about the “log2 ratio” value (ATXN3) of the same compound?
A: -0.0939

Q: And the “log2 ratio” value (BAP1)?
A: -3.43 (active)

Q: And the “log2 ratio” value (EIF3F)?
A: -0.197

Q: What about the “log2 ratio” value (EIF3H) of the same compound?
A: -0.577

Q: And the “log2 ratio” value (FAM105A)?
A: 0.278

Q: And the “log2 ratio” value (OTUB1)?
A: -0.0827

Q: What about the “log2 ratio” value (OTUD4) of the same compound?
A: 0.136

Q: What about the “log2 ratio” value (OTUD5) of the same compound?
A: -0.0905
